About 7,900 targets were measured; listed, in parts, are those with a hit and a random draw of the rest. About 0.6% of all pairs of compound and target were hits.
What was measured:
Experiment in all cases: log2 fold change, soluble protein after heating vs DMSO (PISA); higher = thermal stabilisation; K562 cells, 10 uM, 30 min; active = over 0.2 and 3.5 SD of the protein, either way, in both replicates (recomputed)
IRAK-1-4 Inhibitor I = compound: C1COCCN1CCN2C3=CC=CC=C3N=C2NC(=O)C4=CC(=CC=C4)[N+](=O)[O-] [IRAK-1-4 Inhibitor I]
Summary of the method: (§1)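 K562 cells at 2×10^6 cells/mL were exposed to 10 μM compound for 30 min, then aliquots were heated for 3 min across 48°C-58°C, pooled, and extracted in PBS containing 0.5% NP-40 at 4°C. The supernatant after 21,000xg for 90 min was taken as soluble protein and measured by TMTpro 16plex LC-MS/MS with channel sums equalised. Thermal stability is reported relative to control samples, with values from duplicates. Fold changes are given on a log2 scale.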

ibrutinib = compound: C=CC(=O)N1CCC[C@@H](n2nc(-c3ccc(Oc4ccccc4)cc3)c3c(N)ncnc32)C1 [ibrutinib]
Summary of the method: as §1

[1] = compound: CC(=O)c1cnc2ccc(-c3cc(Cl)c(O)c(Cl)c3)nc2c1N[C@H]1CC[C@H](CN(C)C)CC1
Summary of the method: as §1

ralimetinib = compound: CC(C)(C)Cn1c(N)nc2ccc(-c3[nH]c(C(C)(C)C)nc3-c3ccc(F)cc3)nc21 [ralimetinib]
Summary of the method: as §1

[2] = compound: CC(C)(O)CC(=O)NCCn1ccc2ncnc(Nc3ccc(Oc4cccc(C(F)(F)F)c4)c(Cl)c3)c21
Summary of the method: as §1

[3] = compound: CC(C)C1=C2N=C(C=C(N2N=C1)NCC3=CC=CC=C3)NCCCCCCN
Summary of the method: as §1

[4] = compound: CC(C)C[C@@H](C=O)NC(=O)[C@H](CC(C)C)NC(=O)[C@H](CC(C)C)NC(=O)OCc1ccccc1
Summary of the method: as §1

pinometostat = compound: CC(C)N(C[C@H]1O[C@@H](n2cnc3c(N)ncnc32)[C@H](O)[C@@H]1O)[C@H]1C[C@@H](CCc2nc3cc(C(C)(C)C)ccc3[nH]2)C1 [pinometostat]
Summary of the method: as §1

[5] = compound: CC1=C(C(CC(=O)N1)C2=CC=C(C=C2)C(F)(F)F)C(=O)NC3=C(C=C4C(=C3)C=NN4)F
Summary of the method: as §1

[6] = compound: CC1=C(C2=C(C=C1)C(=O)C3=CC=CC=C3N2CCCN)C
Summary of the method: as §1

[7] = compound: CC1=C(C=C(C=C1)NC(=O)C2=CC(=CC=C2)C(C)(C)C#N)NC3=CC4=C(C=C3)N=CN(C4=O)C
Summary of the method: as §1

[8] = compound: CC1=C(C=C(C=C1)NC(=O)C2=CC(=CC=C2)N(C)C)NC(=O)C3=CC=C(C=C3)O
Summary of the method: as §1

[9] = compound: CC1=CC=C(C=C1)SC2=C3C=C(SC3=CN=C2)C(=O)N
Summary of the method: as §1

[10] = compound: CC1=NC(=CC=C1)C2=C(N=C(N2)C(C)(C)C)C3=CC4=NC=CN=C4C=C3
Summary of the method: as §1

Nexturastat A = compound: CCCCN(Cc1ccc(C(=O)NO)cc1)C(=O)Nc1ccccc1 [Nexturastat A]
Summary of the method: as §1

vemurafenib = compound: CCCS(=O)(=O)Nc1ccc(F)c(C(=O)c2c[nH]c3ncc(-c4ccc(Cl)cc4)cc23)c1F [vemurafenib]
Summary of the method: as §1

[11] = compound: CCCS(=O)(=O)Nc1ccc(F)c(C(=O)c2c[nH]c3ncc(Cl)cc23)c1F
Summary of the method: as §1

[12] = compound: CCCc1cc(C)[nH]c(=O)c1CNC(=O)c1cc(-c2ccnc(N3CCN(C)CC3)c2)cc2c1cnn2C(C)C
Summary of the method: as §1

givinostat = compound: CCN(CC)Cc1ccc2cc(COC(=O)Nc3ccc(C(=O)NO)cc3)ccc2c1 [givinostat]
Summary of the method: as §1

barasertib = compound: CCN(CCCOc1ccc2c(Nc3cc(CC(=O)Nc4cccc(F)c4)[nH]n3)ncnc2c1)CCOP(=O)(O)O [barasertib]
Summary of the method: as §1

Measured: log2 fold change

TMEM9 (UniProt Q9P0T7)
Sequence of UniProt Q9P0T7 (Q9P0T7 whole entry, looked up): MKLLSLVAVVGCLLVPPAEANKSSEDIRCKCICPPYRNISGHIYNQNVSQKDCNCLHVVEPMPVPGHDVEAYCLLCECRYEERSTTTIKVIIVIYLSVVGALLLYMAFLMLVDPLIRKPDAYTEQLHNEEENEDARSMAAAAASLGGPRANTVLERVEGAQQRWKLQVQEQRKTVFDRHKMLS
inactive: IRAK-1-4 Inhibitor I 0.076 | ibrutinib 0.039 | [1] 0.012 | ralimetinib -0.003 | [2] -0.07 | [3] -0.211 | [4] 0.064 | pinometostat -0.042 | [5] 0.067 | [6] -0.013 | [7] -0.024 | [8] -0.041 | [9] 0.057 | [10] -0.008 | Nexturastat A 0 | vemurafenib 0.028 | [11] 0.091 | [12] -0.062 | givinostat 0.039 | barasertib 0.019

TRMT2A (UniProt Q8IZ69)
inactive: IRAK-1-4 Inhibitor I -0.028 | ibrutinib 0.005 | [1] -0.098 | ralimetinib 0.039 | [2] 0.013 | [3] -0.146 | [4] 0.034 | pinometostat 0.085 | [5] 0.018 | [6] -0.142 | [7] 0.083 | [8] -0.02 | [9] -0.009 | [10] 0.005 | Nexturastat A 0.013 | vemurafenib 0.022 | [11] -0.032 | [12] 0.085 | givinostat -0.123 | barasertib -0.003

TRMT61A (UniProt Q96FX7)
inactive: IRAK-1-4 Inhibitor I 0.07 | ibrutinib 0.14 | [1] -0.002 | ralimetinib 0.06 | [2] 0.109 | [3] -0.099 | [4] 0.086 | pinometostat 0.188 | [5] -0.034 | [6] -0.401 | [7] 0 | [8] 0.056 | [9] -0.013 | [10] -0.083 | Nexturastat A 0.204 | vemurafenib -0.119 | [11] -0.009 | [12] 0.114 | givinostat 0.038 | barasertib -0.091

VTI1A (UniProt Q96AJ9)
inactive: IRAK-1-4 Inhibitor I 0.095 | ibrutinib 0.012 | [1] -0.009 | ralimetinib -0.111 | [2] 0.019 | [3] 0.005 | [4] 0.028 | pinometostat -0.016 | [5] 0.028 | [6] -0.01 | [7] -0.039 | [8] 0.015 | [9] 0.011 | [10] 0.095 | Nexturastat A -0.023 | vemurafenib -0.014 | [11] -0.035 | [12] 0.052 | givinostat -0.013 | barasertib -0.009

UBE4B isoform 4 (UniProt O95155)
inactive: IRAK-1-4 Inhibitor I 0.008 | ibrutinib -0.031 | [1] 0.006 | ralimetinib 0.057 | [2] -0.117 | [3] -0.041 | [4] 0.047 | pinometostat 0 | [5] 0.004 | [6] -0.005 | [7] 0.007 | [8] -0.012 | [9] 0.001 | [10] 0.014 | Nexturastat A -0.017 | vemurafenib 0.024 | [11] 0.045 | [12] -0.008 | givinostat 0.008 | barasertib 0.042

WNK1 isoform 7 (UniProt Q9H4A3)
Sequence of UniProt Q9H4A3 (Q9H4A3 whole entry, looked up): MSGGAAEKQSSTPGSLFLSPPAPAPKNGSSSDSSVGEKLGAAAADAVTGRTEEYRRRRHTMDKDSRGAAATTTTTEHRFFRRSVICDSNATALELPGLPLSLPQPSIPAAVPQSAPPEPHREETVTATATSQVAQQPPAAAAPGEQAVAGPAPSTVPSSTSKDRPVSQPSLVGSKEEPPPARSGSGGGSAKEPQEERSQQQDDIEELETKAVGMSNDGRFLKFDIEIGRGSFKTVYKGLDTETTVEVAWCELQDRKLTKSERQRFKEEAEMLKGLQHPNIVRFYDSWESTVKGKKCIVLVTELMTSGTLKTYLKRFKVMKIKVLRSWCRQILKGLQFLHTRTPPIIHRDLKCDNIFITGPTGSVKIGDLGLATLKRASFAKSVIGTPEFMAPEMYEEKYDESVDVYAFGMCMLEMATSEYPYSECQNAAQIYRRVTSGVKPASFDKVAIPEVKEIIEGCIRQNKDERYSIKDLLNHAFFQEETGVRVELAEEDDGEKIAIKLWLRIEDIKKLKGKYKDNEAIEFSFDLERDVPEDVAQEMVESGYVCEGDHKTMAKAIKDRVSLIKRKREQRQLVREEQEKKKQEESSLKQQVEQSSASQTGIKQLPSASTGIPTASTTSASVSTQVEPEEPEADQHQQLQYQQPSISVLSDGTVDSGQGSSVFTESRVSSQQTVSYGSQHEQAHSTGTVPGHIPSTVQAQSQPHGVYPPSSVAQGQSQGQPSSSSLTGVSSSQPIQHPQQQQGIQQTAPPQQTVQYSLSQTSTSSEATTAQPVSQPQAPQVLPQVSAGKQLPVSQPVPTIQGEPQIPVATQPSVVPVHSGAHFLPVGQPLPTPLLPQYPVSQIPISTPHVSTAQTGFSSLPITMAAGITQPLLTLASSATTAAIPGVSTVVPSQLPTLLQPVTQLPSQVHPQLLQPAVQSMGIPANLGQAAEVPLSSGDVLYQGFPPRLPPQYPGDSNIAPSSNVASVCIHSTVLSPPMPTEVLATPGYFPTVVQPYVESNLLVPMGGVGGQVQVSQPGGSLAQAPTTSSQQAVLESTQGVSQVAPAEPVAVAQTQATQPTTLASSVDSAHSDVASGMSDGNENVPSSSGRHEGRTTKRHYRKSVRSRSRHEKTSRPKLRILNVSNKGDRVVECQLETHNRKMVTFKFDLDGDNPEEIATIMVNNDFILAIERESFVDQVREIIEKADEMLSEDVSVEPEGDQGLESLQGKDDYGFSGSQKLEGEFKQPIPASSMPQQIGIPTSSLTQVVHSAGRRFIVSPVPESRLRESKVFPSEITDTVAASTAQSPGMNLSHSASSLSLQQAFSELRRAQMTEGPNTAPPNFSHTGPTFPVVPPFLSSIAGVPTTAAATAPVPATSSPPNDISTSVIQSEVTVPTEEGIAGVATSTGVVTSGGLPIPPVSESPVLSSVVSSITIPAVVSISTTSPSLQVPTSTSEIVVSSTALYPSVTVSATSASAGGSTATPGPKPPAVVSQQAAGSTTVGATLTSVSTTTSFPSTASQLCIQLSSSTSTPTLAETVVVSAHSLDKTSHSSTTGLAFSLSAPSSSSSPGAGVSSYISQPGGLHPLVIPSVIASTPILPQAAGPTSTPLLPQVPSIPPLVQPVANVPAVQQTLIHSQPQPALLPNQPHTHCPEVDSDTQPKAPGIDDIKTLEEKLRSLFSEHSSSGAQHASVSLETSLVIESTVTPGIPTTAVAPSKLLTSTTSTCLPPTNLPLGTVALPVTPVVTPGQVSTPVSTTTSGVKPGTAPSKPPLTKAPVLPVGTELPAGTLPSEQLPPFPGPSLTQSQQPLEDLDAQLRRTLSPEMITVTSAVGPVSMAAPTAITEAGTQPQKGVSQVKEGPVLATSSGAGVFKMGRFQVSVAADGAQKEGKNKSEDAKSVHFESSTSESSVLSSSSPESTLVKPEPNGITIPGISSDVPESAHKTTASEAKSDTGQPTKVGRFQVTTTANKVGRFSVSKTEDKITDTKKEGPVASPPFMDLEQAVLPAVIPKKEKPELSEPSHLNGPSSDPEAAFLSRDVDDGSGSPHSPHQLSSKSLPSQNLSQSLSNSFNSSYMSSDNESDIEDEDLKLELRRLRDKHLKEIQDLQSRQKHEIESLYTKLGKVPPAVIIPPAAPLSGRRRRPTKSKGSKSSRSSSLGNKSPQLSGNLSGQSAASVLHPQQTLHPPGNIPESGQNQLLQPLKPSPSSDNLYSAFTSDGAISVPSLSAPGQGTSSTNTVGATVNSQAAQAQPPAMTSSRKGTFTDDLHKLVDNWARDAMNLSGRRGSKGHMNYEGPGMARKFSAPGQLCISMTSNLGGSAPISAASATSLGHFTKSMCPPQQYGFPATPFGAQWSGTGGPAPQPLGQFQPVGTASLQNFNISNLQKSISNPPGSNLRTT
active: [4] 0.476
inactive: IRAK-1-4 Inhibitor I 0.015 | ibrutinib 0.01 | [1] -0.213 | ralimetinib -0.045 | [2] 0.017 | [3] -0.005 | pinometostat 0.004 | [5] -0.011 | [6] 0.027 | [7] -0.047 | [8] 0.426 | [9] -0.006 | [10] -0.019 | Nexturastat A -0.03 | vemurafenib -0.023 | [11] 0.004 | [12] -0.006 | givinostat 0.03 | barasertib 0.032

TP53BP1 isoform 2 (UniProt Q12888)
Sequence of UniProt Q12888 (Q12888 whole entry, looked up): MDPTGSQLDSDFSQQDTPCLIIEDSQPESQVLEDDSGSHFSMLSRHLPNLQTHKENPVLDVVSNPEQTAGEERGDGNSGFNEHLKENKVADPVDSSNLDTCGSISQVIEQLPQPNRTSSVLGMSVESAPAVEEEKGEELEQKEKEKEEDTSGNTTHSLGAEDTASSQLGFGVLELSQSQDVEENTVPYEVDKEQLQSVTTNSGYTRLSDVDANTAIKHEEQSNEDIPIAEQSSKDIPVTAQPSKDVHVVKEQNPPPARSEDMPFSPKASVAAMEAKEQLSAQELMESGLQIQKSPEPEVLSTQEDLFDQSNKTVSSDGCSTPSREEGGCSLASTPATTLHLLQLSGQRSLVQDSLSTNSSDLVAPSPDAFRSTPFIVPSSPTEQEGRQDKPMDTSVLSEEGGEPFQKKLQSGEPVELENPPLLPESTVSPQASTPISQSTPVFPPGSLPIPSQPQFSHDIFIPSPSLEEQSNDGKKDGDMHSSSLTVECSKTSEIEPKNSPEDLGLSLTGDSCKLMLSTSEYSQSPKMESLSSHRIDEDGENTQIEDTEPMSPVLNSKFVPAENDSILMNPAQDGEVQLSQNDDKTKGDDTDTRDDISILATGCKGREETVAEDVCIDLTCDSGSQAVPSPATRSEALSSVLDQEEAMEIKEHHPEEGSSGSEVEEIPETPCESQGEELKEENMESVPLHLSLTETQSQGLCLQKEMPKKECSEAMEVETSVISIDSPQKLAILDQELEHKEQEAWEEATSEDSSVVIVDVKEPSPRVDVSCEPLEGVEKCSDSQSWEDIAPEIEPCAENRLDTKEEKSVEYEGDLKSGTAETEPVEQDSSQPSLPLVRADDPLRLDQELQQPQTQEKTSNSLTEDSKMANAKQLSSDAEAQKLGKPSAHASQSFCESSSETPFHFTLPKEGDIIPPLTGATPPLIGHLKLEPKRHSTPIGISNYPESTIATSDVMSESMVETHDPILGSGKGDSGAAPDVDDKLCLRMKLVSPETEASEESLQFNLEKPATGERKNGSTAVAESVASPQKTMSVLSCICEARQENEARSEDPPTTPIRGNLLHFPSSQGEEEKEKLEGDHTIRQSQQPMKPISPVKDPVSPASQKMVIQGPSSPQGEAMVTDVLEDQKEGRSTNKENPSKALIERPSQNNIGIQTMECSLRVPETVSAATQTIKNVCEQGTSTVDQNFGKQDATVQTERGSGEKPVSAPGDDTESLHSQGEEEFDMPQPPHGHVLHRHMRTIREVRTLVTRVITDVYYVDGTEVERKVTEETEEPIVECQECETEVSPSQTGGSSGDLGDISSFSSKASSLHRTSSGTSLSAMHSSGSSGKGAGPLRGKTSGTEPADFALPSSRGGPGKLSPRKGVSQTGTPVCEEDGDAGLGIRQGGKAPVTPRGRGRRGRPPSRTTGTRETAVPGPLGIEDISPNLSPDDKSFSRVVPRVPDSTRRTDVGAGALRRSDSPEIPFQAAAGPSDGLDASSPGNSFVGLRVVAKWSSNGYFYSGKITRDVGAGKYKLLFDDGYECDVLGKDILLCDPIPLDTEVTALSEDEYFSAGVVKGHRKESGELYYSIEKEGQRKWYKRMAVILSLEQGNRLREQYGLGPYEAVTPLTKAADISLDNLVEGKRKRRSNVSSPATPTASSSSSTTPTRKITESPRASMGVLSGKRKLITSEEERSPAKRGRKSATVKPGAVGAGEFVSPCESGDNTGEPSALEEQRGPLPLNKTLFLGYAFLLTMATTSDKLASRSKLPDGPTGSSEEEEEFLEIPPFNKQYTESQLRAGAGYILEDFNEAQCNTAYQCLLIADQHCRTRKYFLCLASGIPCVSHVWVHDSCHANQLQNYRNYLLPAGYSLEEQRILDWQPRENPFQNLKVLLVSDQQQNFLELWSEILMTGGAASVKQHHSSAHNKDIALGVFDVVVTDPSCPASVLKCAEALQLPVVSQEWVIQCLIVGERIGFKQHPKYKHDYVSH
inactive: IRAK-1-4 Inhibitor I -0.059 | ibrutinib -0.046 | [1] -0.002 | ralimetinib 0.056 | [2] -0.024 | [3] -0.089 | [4] 0.019 | pinometostat 0.021 | [5] 0.003 | [7] -0.02 | [8] -0.032 | [9] 0 | [10] -0.022 | Nexturastat A 0.045 | vemurafenib 0 | [11] 0.02 | [12] 0.056 | givinostat 0.019 | barasertib 0.022
active: [6] -0.337

UBE3D (UniProt Q7Z6J8)
Sequence of UniProt Q7Z6J8 (Q7Z6J8 whole entry, looked up): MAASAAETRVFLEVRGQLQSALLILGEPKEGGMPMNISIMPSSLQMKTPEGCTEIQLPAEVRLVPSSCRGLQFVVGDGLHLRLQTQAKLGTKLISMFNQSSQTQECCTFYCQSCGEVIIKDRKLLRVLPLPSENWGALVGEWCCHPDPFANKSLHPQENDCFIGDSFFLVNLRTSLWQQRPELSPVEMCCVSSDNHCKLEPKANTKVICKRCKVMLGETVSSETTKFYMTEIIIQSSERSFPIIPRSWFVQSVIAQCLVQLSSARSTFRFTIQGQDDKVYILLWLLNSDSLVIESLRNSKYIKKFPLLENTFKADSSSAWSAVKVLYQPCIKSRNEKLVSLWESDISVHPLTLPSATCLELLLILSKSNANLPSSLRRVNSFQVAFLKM
inactive: IRAK-1-4 Inhibitor I 0.029 | ibrutinib 0.047 | [1] 0.026 | ralimetinib 0.015 | [2] 0.088 | [3] 0.011 | [4] -0.061 | pinometostat -0.012 | [5] -0.045 | [6] 0.051 | [7] -0.036 | [8] 0.036 | [9] -0.049 | [10] 0.01 | Nexturastat A -0.016 | vemurafenib 0.014 | [11] 0.04 | [12] 0.006 | givinostat -0.075 | barasertib 0.018

Reference: the supplement of paper PMC10849652
